HTT aggregate – mutant huntingtin aggregation inhibition; PC12 HttQ103-GFP aggregates, Acumen cytometry, 40 h; Potency, µM (titrated, usually from 46.1 µM), for inactives: at the top dose activity change, negative = inhibition, hits mostly inhibitors; 220,000 tested, 1.1% active; also: potency is read from the fitted curve at half-maximal effect; % is scaled to controls: 0 for no effect and ±100 for the full control effect; nearly all actives have a fitted effect of over 60% in size
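Ecdysone-promoter PC12 model expressing HTT exon 1 Q103 fused to GFP, induced by tebufenozide at 100 nM final. Compounds titrated; aggregates sized 1–25 µm scored on a 488 nm laser cytometer.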
HTT cytoprotect – cytoprotection in Huntington HTT-Q103 PC12 cell model; 230,000 tested, 0.14% active; PC12 HTT-Q103 induced, cytoprotection, ATP luminescence, 40 h; Potency, µM (series often up to 56.4 µM), inactives show cytoprotection (ATP increase), usual class: activators; AID 1471; also: potency is read from the fitted curve at half-maximal effect; % of control where 0% means no effect; nearly all actives have a fitted effect of over 45% in size
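Rat PC12, Q103 Htt exon1-GFP fusion, ecdysone promoter; tebufenozide inducer 100 nM final; compound titration; qHTS, 1500 cells/well; ATPlite luminescent read.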
PNC inhibitor – perinucleolar compartment assembly inhibition; PC3M PTB-GFP, PNC prevalence imaging, 16 h; stronger effect = lower value; activity change (PNC), negative = inhibition, % at 10 µM; 140,000 tested, 3.1% active; AID 2417;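 active = readout at or below -70, meaning at least 70% loss of cells showing the perinucleolar compartment, a nuclear body marking cancer cells; inconclusive = readout between -30 and a set limit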;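 also: plate controls were DMSO wells for no effect and camptothecin positive control wells for full effect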
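PC3M cells stably expressing PTB-GFP, 750–1000 cells/well, treated 16 h at 37 °C with compound (23 nl of library stock), in duplicate. After paraformaldehyde fixation and Hoechst stain, imaged at 20x; PNC prevalence scored by image analysis.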
* marks the source's active call; other numbers are inactive results; [ ] = another dose, or the depositor's remark. This excerpt belongs to a sample that is enriched for hits. Unless noted, calls follow the shape of the dose curve; as a rule, active = well fitted curve in the direction sought with a large enough effect; inconclusive = small, poorly fitted or top-dose-only effect, or another doubt; inactive = no such curve, though single readings can be large; an effect the other way counts as inactive or inconclusive.

Screening COc1ccccc1-n1c(-c2ccccc2)c[nH]c1=S returned HTT aggregate -10.3% and HTT cytoprotect 7.7%[10 µM].
CCOC(=O)c1c(NC(=O)C2c3ccccc3Oc3ccccc32)sc(C(N)=O)c1C was read as HTT aggregate -14.3%, HTT cytoprotect -29.2% and PNC inhibitor inconclusive.
Screening CCCCC(=O)Nc1ccc(NC(=O)c2ccc([N+](=O)[O-])cc2Cl)cc1OC returned HTT aggregate -0.2%, HTT cytoprotect 14.7%[10 µM] and PNC inhibitor -2.4.
Screening CCOc1cc2[nH]c(=S)n(CCCOC)c(=O)c2cc1OCC returned HTT aggregate 3.98µM*, HTT cytoprotect inconclusive and PNC inhibitor inconclusive.
For CCN(CC)C(=O)C12CC3CC(CC(Br)(C3)C1)C2 the results were HTT aggregate -1.0% and HTT cytoprotect -13.5%.
Screening CCN(C(=O)c1ccc(C(C)(C)C)cc1)c1nnc(Cn2nnc3ccccc32)s1 returned HTT aggregate 6.31µM*, HTT cytoprotect 15.8%[10 µM] and PNC inhibitor -26.2.
For CCOC(=O)c1ccc(N2CN(C3CCCCC3)CNC2=S)cc1 the results were HTT aggregate 30.0%, HTT cytoprotect 13.2%[10 µM] and PNC inhibitor -16.5.
`CCCc1nc2c(C)cc(C)cc2c(N)c1CC` gave HTT aggregate 22.9%, HTT cytoprotect -6.0%[10 µM] and PNC inhibitor inconclusive.
CCOc1ccc(-n2c(N)c(C(=O)NCc3ccco3)sc2=S)cc1 was read as HTT aggregate 5.0%, HTT cytoprotect -10.0% and PNC inhibitor -85.6*.
Screening CSc1ccc(Cl)c(C(=O)NCC(C)C)c1 returned HTT aggregate 2µM*, HTT cytoprotect -17.3%[0.074 µM] and PNC inhibitor inconclusive.
For CC(C)Cn1c(=S)[nH]c2cc(C(=O)O)ccc2c1=O the results were HTT aggregate -3.6%[9.22 µM] and HTT cytoprotect -10.7%[10 µM].
For O=C(O)c1ccc(COc2c(F)c(F)c(F)c(F)c2F)o1 the results were HTT aggregate 5.3%, HTT cytoprotect -8.8%[10 µM] and PNC inhibitor -100.0*.
`CCOc1cc(N2CCOCC2)c(OCC)cc1NC(=O)Cc1cccc(OC)c1` gave HTT aggregate -9.3%, HTT cytoprotect 7.1% and PNC inhibitor -11.7.
Screening CC(=O)c1cnc2scnn2c1=O returned HTT aggregate 9.8% and HTT cytoprotect -23.8%.
Cc1cc(N(C(=O)c2ccco2)C(C(=O)NC2CCCCC2)c2ccccc2)ccc1-n1cnnn1 (centres undefined) was read as HTT aggregate -6.3%, HTT cytoprotect -0.1% and PNC inhibitor -6.1.
Screening NC(=O)COC(=O)CCSc1ccc(Cl)cc1 returned HTT aggregate inconclusive and HTT cytoprotect 14.1µM*.
Cc1ccc(N(C(C)C(=O)Nc2ccc3c(c2)OCO3)S(C)(=O)=O)cc1 (centres undefined) was read as HTT aggregate 6.0%, HTT cytoprotect 6.8% and PNC inhibitor inconclusive.
COc1ccc(NC(=S)NC(NC(=O)c2cccc(C)c2)C(Cl)(Cl)Cl)c([N+](=O)[O-])c1 (centres undefined) was read as HTT aggregate 3.7%, HTT cytoprotect -13.2%[1.9 µM] and PNC inhibitor 24.8.
O=C(NC1CC1)c1cc2c(s1)CS(=O)(=O)C2 was read as HTT aggregate 24.3% and HTT cytoprotect -13.9%.
Screening CCC(C)(C)n1nnnc1C(c1ccc(C)cc1)N1CCC(C)CC1 (centres undefined) returned HTT aggregate -12.0%, HTT cytoprotect -9.0% and PNC inhibitor inconclusive.
Screening CCOC(=O)C1=C(C)NC(C)=C(C(=O)OCC)C1c1cc2ccc(C)cc2[nH]c1=O returned HTT aggregate -19.5%, HTT cytoprotect -17.8%[10 µM] and PNC inhibitor -111.5*.
Screening Cc1[nH]c2ccccc2c1/C=C/C(=O)c1ccncc1 returned HTT aggregate 13.9%[9.22 µM] and HTT cytoprotect 3.98µM*.
Cc1cc(C)c(S(=O)(=O)N2CCOC2CNC(=O)C(=O)NCCCn2ccnc2)c(C)c1 (centres undefined) was read as HTT aggregate -21.2%[9.22 µM] and HTT cytoprotect 23.5%[10 µM].
Screening CN1C(=O)Cn2c1nc1ccccc12 returned HTT aggregate 19.7%, HTT cytoprotect 1.1% and PNC inhibitor 23.1.
COc1ccc(/C=N/NC(=O)CCCC(=O)NC2CCCCC2)cc1 was read as HTT aggregate 2.9%, HTT cytoprotect -16.5% and PNC inhibitor -19.4.
Screening CN1c2ccccc2N(C)C1(C)c1ccccc1 returned HTT aggregate -14.4%, HTT cytoprotect -19.0%[10 µM] and PNC inhibitor -6.9.
For N#CC1=C(N)C2=C(N3CCCCC3)CCCC2C1(C#N)C#N (centres undefined) the results were HTT aggregate -8.8%, HTT cytoprotect 1.7%[10 µM] and PNC inhibitor -6.3.
`COc1ccc(C2=NOC(C(=O)NCc3ccc(F)cc3)C2)cc1OC` (centres undefined) gave HTT aggregate inconclusive, HTT cytoprotect -54.5%[10 µM] and PNC inhibitor -95.7*.

Source: PubChem
